Assay results as given in PubChem BioAssay AID743335 (Broad Institute, 2014).
Calls of active or inactive are those of the source.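 The calls were made as follows: active = cell killing, with a fitted half-maximal concentration at or below twice the top valid dose tested; inconclusive = flat curve with moderate signal loss, or a poor fit; inactive = effect in the rising direction, plus the rest.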

Assay: cell viability loss in HEK293T cells – ATP luminescence, dry powder, set 11, cytotoxicity control, dose response (AID 743335)
Details: ATP luminescence (CellTiter-Glo), 72 h; series mostly up to 15 µM; activity change, negative = cytotoxicity: at the top concentration

SMILES	activity change, negative = cytotoxicity
Cc1cnc(NC(=O)c2cc(S(=O)(=O)N3CCCC3)ccc2N2CCCC2)s1	-2.37% (inactive)
CN(C)S(=O)(=O)c1ccc(N2CCCC2)c(C(=O)Nc2nccs2)c1	0.72% (inactive)
Cc1cnc(NC(=O)c2cc(S(=O)(=O)N3CCCCC3)ccc2N2CCCC2)s1	2.61% (inactive)
COc1cccc2sc(NC(=O)c3cc(S(=O)(=O)N(C)C)ccc3N3CCCC3)nc12	-2.09% (inactive)
Cc1csc(NC(=O)c2cc(S(=O)(=O)N(C)C)ccc2N2CCCC2)n1	-9.89% (inactive)
COc1ccc2nc(NC(=O)c3cc(S(=O)(=O)N(C)C)ccc3N3CCCC3)sc2c1	-15.4% (inactive)
Cc1cnc(NC(=O)c2cc(S(=O)(=O)N(C)C)ccc2N(C)C)s1	-17.5% (inactive)
CN(C)S(=O)(=O)c1ccc(N2CCCC2)c(C(=O)Nc2cccc(F)c2)c1	-17.6% (inactive)
CN(C)CCCN(Cc1cc2ccccc2[nH]c1=O)C(=O)NCc1ccccc1	-7.88% (inactive)
Cc1cnc(NC(=O)c2cc(S(=O)(=O)N(C)C)ccc2N2CCCC2)s1	-25.8% (inactive)
Cc1cnc(NC(=O)c2cc(S(=O)(=O)N(C)C)ccc2N2CCC2)s1	0.864% (inactive)
CN(C)S(=O)(=O)c1ccc(N2CCCC2)c(C(=O)Nc2ccccc2)c1	-12.8% (inactive)
CCN(CC)c1ccc(S(=O)(=O)N(C)C)cc1C(=O)Nc1ncc(C)s1	-14.2% (inactive)
CN(C)CCCN(Cc1cc2ccccc2[nH]c1=O)C(=O)Nc1ccccc1	-18.9% (inactive)
COc1ccc2sc(NC(=O)c3cc(S(=O)(=O)N(C)C)ccc3N3CCCC3)nc2c1	4.68% (inactive)
Cc1cnc(NC(=O)c2cc(S(=O)(=O)N(C)C)ccc2C2CCCC2)s1	-12.9% (inactive)
